Screening results: PubChem BioAssay, National Center for Advancing Translational Sciences (NCATS)
Shown are actives, neighbours in structure and some others; about 3.3% of the full set was active somewhere.
SARS PLpro yeast: qHTS of Yeast-based Assay for SARS-CoV PLP | S. cerevisiae expressing SARS-CoV PLpro, growth rescue | AID 485353, 2010 | actives 0.19% (n = 330,000) | Potency, µM (top dose mostly 32.9 µM), inactives show at the highest dose activity, positive = growth rescue, usual class: activators; calls by dose curve; note: 0% is about no effect; nearly all actives have a fitted effect of over 55% in size
AmpC inh no detg: qHTS Inhibitors of AmpC Beta-Lactamase (assay without detergent); P00811; AmpC nitrocefin hydrolysis, absorbance 480 nm, 0.0001% Triton; Potency, µM (top dose mostly 57.1 µM), without a hit: at the highest dose activity change, negative = inhibition, hits mostly inhibitors; actives 0.52% (n = 330,000); AID 485341, 2010;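 note: plate controls were no compound for no effect and no enzyme for full effect; nearly all actives have a fitted effect of over 20% in size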
Target sequence (P00811 whole entry, looked up): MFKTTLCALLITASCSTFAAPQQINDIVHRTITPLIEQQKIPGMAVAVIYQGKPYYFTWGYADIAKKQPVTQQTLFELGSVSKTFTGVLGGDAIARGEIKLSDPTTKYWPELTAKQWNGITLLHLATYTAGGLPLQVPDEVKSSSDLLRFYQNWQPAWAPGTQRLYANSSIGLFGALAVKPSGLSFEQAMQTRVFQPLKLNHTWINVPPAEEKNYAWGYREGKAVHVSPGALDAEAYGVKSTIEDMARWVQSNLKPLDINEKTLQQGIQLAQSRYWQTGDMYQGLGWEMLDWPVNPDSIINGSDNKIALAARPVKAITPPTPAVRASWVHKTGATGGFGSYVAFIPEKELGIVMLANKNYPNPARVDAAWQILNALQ
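AmpC (5.3 nM in the dispensed reagent) in 20 mM phosphate pH 7.0 with 0.01% (detergent screen) or 0.0001% Triton X-100 was preincubated with compounds for 15 min at room temperature. Nitrocefin was then added from an 800 uM solution, and hydrolysis was followed at 480 nm.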
TbPYK inhibitor: qHTS of Trypanosoma Brucei Inhibitors; actives 0.12% (n = 410,000); Potency, µM (doses to about 76.8 µM), for the others: top-dose activity, negative = inhibition, usual class: inhibitors; TbPYK enzyme, Kinase-Glo Plus ATP luminescence, 45 min; note: % is set by controls: 0 for no effect and ±100 for the full control effect; nearly all actives have a fitted effect of over 50% in size
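Quantitative HTS: titrated library compounds versus trypanosomal pyruvate kinase in TEA buffer (pH 7.2) containing KCl, MgCl2, BSA and Tween-20. Reactions were initiated with ADP, 130 uM final. Kinase-Glo Plus luminescence was read after 45 min at RT.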
AmpC inh detg: qHTS Inhibitors of AmpC Beta-Lactamase (assay with detergent); P00811; AmpC hydrolysis of nitrocefin, absorbance 480 nm, 0.01% Triton; Potency, µM (doses to about 114 µM), inactives show at the highest dose activity change, negative = inhibition, usual class: inhibitors; actives 0.041% (n = 370,000);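 note: 0% = no-compound wells and -100% = no-enzyme wells; nearly all actives have a fitted effect of over 25% in size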
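AmpC (5.3 nM in the dispensed reagent) in 20 mM phosphate pH 7.0 with 0.01% (detergent screen) or 0.0001% Triton X-100 was preincubated with compounds for 15 min at room temperature. Nitrocefin was then added from an 800 uM solution, and hydrolysis was followed at 480 nm.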
Sm TGR inh: qHTS Assay for the Inhibitors of Schistosoma Mansoni Peroxiredoxins | Schistosoma mansoni thioredoxin glutathione reductase (TGR), Q962Y6 | purified TGR, DTNB reduction, TNB absorbance 405 nm | Potency, µM (highest dose often 114 µM), without a hit: at the highest dose activity change, negative = inhibition, most hits filed as inhibitors | actives 3% (n = 360,000); note: % is set by controls: 0 for no effect and ±100 for the full control effect; nearly all actives have a fitted effect of over 60% in size
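TGR 20 nM + NADPH 100 uM (dispensed conc.), cpd preinc 15 min RT; start with NADPH (500 uM addition) then DTNB (15 mM addition). Kinetic TNB absorbance, 405 nm filter. Four-parameter Hill fit across titration.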
RE007 growth inh: qHTS Assay for Inhibitors of the HIV-1 protein Vpr; Potency, µM (doses to about 92.2 µM), for the others: top-dose activity change, negative = less growth, usual class: inhibitors; S. pombe RE007 Vpr strain, BacTiter-Glo ATP luminescence, 24 h; actives 0.21% (n = 360,000); active = well fitted falling curve with a large enough effect; inconclusive = small, poorly fitted or top-dose-only effect; inactive = no such curve, though single readings can be large or run the other way; note: % is set by controls: 0 for no effect and ±100 for the full control effect; nearly all actives have a fitted effect of over 50% in size
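Fission yeast strain RE007, carrying one chromosomally integrated HIV-1 vpr copy, was seeded at OD 0.01 in PMG+AL medium with 23 nL pinned compound. After 24 h at 30 °C and 99% humidity, viability was read by BacTiter-Glo luminescence.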
* marks the source's active call; other numbers are inactive results; u = inconclusive; x = no result shown. Unless noted, calls come from the whole dose curve; as a rule, active = well fitted curve in the direction sought with a large enough effect; inconclusive = small, poorly fitted or top-dose-only effect, or another doubt; inactive = no such curve, though single readings can be large; an effect the other way counts as inactive or inconclusive. Potency is the fitted concentration of half-maximal effect.

SMILES | SARS PLpro yeast | AmpC inh no detg | TbPYK inhibitor | AmpC inh detg | Sm TGR inh | RE007 growth inh
CCOc1ccc(N2C(=O)CC(N3CCN(C(=O)c4ccco4)CC3)C2=O)cc1 (stereo not given) | -21% | 30% | 2% | 4% | 45µM* | -4%
O=C(CCS(=O)(=O)c1ccccc1)N(CCCN1CCOCC1)c1nc2c(F)cccc2s1 | 3% | 239% | -9% | -2% | 11µM* | -6%
Cc1ccc(NC(=O)CC2Nc3cc(C)c(C)cc3NC2=O)c(C)c1 (stereo not given) | x | x | -9% | -3% | -2% | x
CS(=O)(=O)Nc1ccc(C2=NN(C(=O)C3CCCCC3)C(c3cccs3)C2)cc1 (stereo not given) | 3% | 7.1µM* | -3% | -15% | -1% | 22%
COc1ccc(NC(=O)CSc2nnc(-c3ccco3)c(-c3ccco3)n2)cc1OC | -1% | -12% | u | -3% | 5.6µM* | -3%
COc1ccc(S(=O)(=O)NCCN2CCOCC2)c(C)c1C | 0% | -9% | -1% | -19% | -2% | -8%
COc1ccc(-c2n[nH]c(=S)n2-c2ccc(C)cc2C)cc1 | -2% | -35% | 18µM* | u | -11% | 7%
C=CCn1c(SCC(=O)N2CCOCC2)nc2scc(-c3ccco3)c2c1=O | -3% | 94% | -15% | u | 4.5µM* | -13%
Cc1ccc(C)c(Cn2c(=O)n(-c3ccc(F)cc3)c(=O)c3sc4ccccc4c32)c1 | x | x | 3% | 13% | 7% | x
Cc1cc(OC(C)C(=O)N(Cc2ccco2)Cc2ccccc2F)cc(C)c1Cl (stereo not given) | x | x | 6% | 22% | 6% | x
COc1cc(CN2CCN(Cc3ccc(C)cc3)C(CCO)C2)cc(OC)c1O (stereo not given) | 0% | 75% | -4% | 8% | 6.3µM* | -6%
CC(C)c1ccc(C2NC(=O)NC3=C2CCc2ccccc23)cc1 (stereo not given) | 5% | -8% | 2% | -2% | u | 16%
COc1ccccc1NC(=O)CSc1nc2ccccc2c(=O)n1CCC(=O)NC1CCCCC1 | x | x | -4% | 1% | -2% | x
Cc1ccc(C(=O)CNc2cccc([N+](=O)[O-])c2)cc1 | 1% | -25% | 8% | 2% | 6% | -9%
O=C(CSc1nc2ccccc2s1)c1ccc(O)cc1O | -4% | 7.1µM* | 1% | -3% | 1% | -13%
Cc1[nH]c2ccccc2c1/C=N/Nc1ccc(F)cc1F | -18% | -28% | x | u | 50µM* | x
COC(=O)c1ccc(C(=O)N(Cc2ccccc2)c2ccccc2)cc1 | u | 16% | 3% | 2% | -7% | 1%
Cn1c(O)c(/C=C2\C=Nc3ccccc32)c(=O)n(C)c1=O | -7% | -13% | -2% | -1% | -28% | -6%
CSc1nc(=S)n(-c2ccccc2)c(C)c1C(C)=O | 0% | -10% | 3% | 8% | 40µM* | -8%
O=C(NCc1ccco1)c1cnn2c(C(F)(F)F)cc(-c3ccccc3)nc12 | 0% | -14% | -4% | -9% | u | 11%
O=C(Sc1ccc(Cl)cc1)c1cccc(Cn2cc(C(F)(F)F)ccc2=O)c1 | 1% | -8% | 4% | 10% | 20µM* | 27%
Cc1cc(NC(=O)c2cnn(-c3ccccc3)c2-n2cccc2)ccc1Br | x | x | 3% | 16% | 8% | x
O=C(CCSc1ccccc1)Nc1nnc(-c2cccs2)o1 | 2% | -19% | 2% | 5% | 28µM* | 0%
Cc1ccc(Cl)cc1NC(=O)Nc1nnc(N(C)Cc2ccccc2)s1 | x | x | -1% | -1% | -7% | x
